Measured values from PubChem BioAssay AID686979 (National Center for Advancing Translational Sciences (NCATS), 2013).
In all, about 420,000 compounds went through this assay and about 50,000 (12%) were called active. Where a call stands in place of a potency, no number is given. Not shown: some 26% with an inconclusive outcome. The sample holds actives, similar compounds and a random draw of the others, so the mix is not that of the screen. Calls come from the whole dose curve; as a rule, active = well fitted inhibition curve with a large enough effect; inconclusive = small, poorly fitted or top-dose-only effect; inactive = flat fitted curve, though single readings scatter.

Experiment: qHTS for Inhibitors of human tyrosyl-DNA phosphodiesterase 1 (TDP1): qHTS in cells in presence of CPT; note: nearly all actives have a fitted effect of over 55% in size
Details: chicken DT40 Tdp1-/-;hTDP1 cells + 20 nM CPT, ATP luminescence, 48 h; series mostly up to 46.2 µM
Summary of the method: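 Chicken DT40 Tdp1-/- cells stably complemented with human TDP1 were seeded at 400 cells/well in medium containing 20 nM camptothecin, exposed to pin-transferred compounds, and grown at 37 °C for at least 48 hr. Viability was read as ATP luminescence.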
Potency is the fitted concentration of half-maximal effect.

| Compound | Potency |
| --- | --- |
| O=C(CSc1nc2ccccc2c(=O)n1-c1ccc(F)cc1)NC1CC1 | inactive |
| COc1ccc(-c2nc3ccccc3c(=O)n2CCc2ccc(O)cc2)cc1 | 14.6 µM (active) |
| CC(C)C[C@@H](CO)N1CCN(Cc2ccc(O)cc2)CCC1=O | inactive |
| COc1ccc(C(=O)NC(Cc2ccc(OC(=O)c3ccc(OC)cc3)cc2)C(=O)O)cc1 (centres undefined) | inactive |
| CC(=O)N1CC(C)c2scc(C)[n+]2-c2ccccc21 (centres undefined) | inactive |
| Cc1cc(-c2n[nH]c(=S)n2/N=C/C(Br)=C/c2ccccc2)n[nH]1 | 1.64 µM (active) |
| COc1ccc(N2CCN(C(=O)CNC(=O)c3ccc(Br)o3)CC2)cc1 | inactive |
| CCc1cc(C(=O)Nc2nnc(C3CC3)s2)sc1C | inactive |
| CCN(CC(=O)NC(C)C)C(=O)c1cc(S(=O)(=O)N2CCCCC2)ccc1N1CCCCC1 | inactive |
| CNC(=O)C1CN(C(=O)c2cccc(S(=O)(=O)N3CCc4ccccc43)c2)c2ccccc2O1 (centres undefined) | 7.31 µM (active) |
| Cc1cccc(OCC(=O)NCCNC(=O)c2cccnc2)c1 | inactive |
| Cc1cc(O)ccc1-c1cc(C(=O)NCc2cc(C(F)(F)F)cc(C(F)(F)F)c2)[nH]n1 | 18.4 µM (active) |
| CCOc1ccc(C(=O)CCN2CCOCC2)cc1 | 3.26 µM (active) |
| Nc1ccc(-c2nnc(-c3ccccc3)o2)cc1 | inactive |
| O=C(CCCCn1c(=O)[nH]c2ccccc2c1=O)NCc1ccc2c(c1)OCO2 | inactive |
| Cc1ccc(N(CC(=O)NCc2ccc(Cl)cc2)S(=O)(=O)N(C)C)cc1 | inactive |
| Cc1ccc(NC(=O)c2ccco2)cc1 | inactive |
| Cc1ccc(COc2ccc(C(=O)NN)cc2)cc1 | inactive |
| Cc1cc(C)cc(Oc2nc3c(C)cccn3c(=O)c2/C=C(\C#N)C(=O)NC2CCS(=O)(=O)C2)c1 (centres undefined) | 16.4 µM (active) |
| CN(C)c1nc(NN)nc(Nc2ccc(F)cc2)n1 | inactive |
| CC(C)NC(=S)NN=C1CCCCCCCCCCC1 | 13 µM (active) |
| COc1ccc2c(c1OC)C(=O)N(c1ccc(O)cc1)C2 | inactive |
| CCc1ccccc1NC(=O)CN(C)S(=O)(=O)c1ccc2c(c1)c(=O)n(C)c(=O)n2C | inactive |
| C#CCOCCOCCOCCNc1nc(N2CCN(C(=O)Cn3cc(CCO)nn3)CC2)nc(N2CCN(C(=O)[C@H](CCCCN)n3cc(CCCC)nn3)CC2)n1 | inactive |
| COc1ccc2oc(N)c(C=O)c(=O)c2c1 | inactive |
| Cc1cc(C)cc(NS(=O)(=O)c2ccc(F)cc2)c1 | inactive |
| COc1ccc(OC)c(-c2csc(-c3c(N)c(C(=O)c4ccccc4)n4ccccc34)n2)c1 | inactive |
| CC(=O)c1ccc(NC(=O)C(C)OC(=O)c2ccc(NS(=O)(=O)c3ccc4[nH]c(=O)[nH]c4c3)cc2)cc1 (centres undefined) | inactive |
| CCOC(=O)[C@]12CCC=C1N(Cc1ccccc1)C(=O)[C@H](CC(=O)N1CCCC1)C2 | inactive |
